A selection: hits, their analogues and other compounds. The true share with any hit is near 3.2%.
Tau ThT inhib: blocks human tau fibril formation measured by thioflavin T; recombinant tau K18 P301L, heparin-induced fibrillization, ThT fluorescence; P10636; Potency, µM (highest dose often 57.4 µM), actives largely listed as inhibitors; 270,000 compounds, 2.1% hits; AID 1460; note: nearly all actives have a fitted effect of over 55% in size
Target sequence (P10636 561-689 P618L limits assumed): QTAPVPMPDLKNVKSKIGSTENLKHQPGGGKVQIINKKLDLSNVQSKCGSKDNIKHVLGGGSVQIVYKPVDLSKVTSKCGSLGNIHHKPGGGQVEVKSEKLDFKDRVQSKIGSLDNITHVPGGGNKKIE
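Heparin-induced (20 uM) aggregation of recombinant human K18 P301L tau, 15 uM unlabeled with 0.24 uM labeled, pH 7 acetate buffer, 6 hr at 37 C with compound. Fibrils quantified by 30 uM ThT fluorescence after 1 hr ambient incubation.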
Tau fibril FP: tau fibrillization inhibition (FP). 280,000 compounds, 0.39% hits. Potency, µM (series often up to 57.7 µM), most hits filed as inhibitors. K18 P301L tau heparin fibrillization, Alexa594 FP, 6 h; note: nearly all actives have a fitted effect of over 55% in size
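K18 P301L tau (15 uM unlabeled/0.24 uM Alexa 594-labeled, final) + compound + heparin 20 uM final; 100 mM NaOAc pH 7; 6 hr 37 C; ThT 30 uM final added, 1 hr RT; FP ex 555/em 632 nm.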
GoLoco inh red: blocks human Gai1 binding to RGS12 GoLoco peptide, red readout. 230,000 compounds, 0.44% hits. Potency, µM (top dose mostly 61.6 µM), usual class: inhibitors. P63096. Gai1:RGS12 GoLoco peptide FP, rhodamine, 10 min; active = well fitted inhibition curve with a large enough effect, not every such curve was filed as active; inactive = no such curve, though single readings can be large or run the other way; note: nearly all actives have a fitted effect of over 30% in size
Tau fluor cs: counter-screen for tau fibril formation inhibitors; tau K18 P301L (four-repeat tau fragment) Alexa594 fluorescence, heparin fibrillization; Potency, µM (titrated, usually from 57.7 µM); 280,000 compounds, 0.93% hits; note: nearly all actives have a fitted effect of over 55% in size
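Human K18 P301L tau (15 uM unlabeled plus 0.24 uM Alexa 594-labeled, final) in 100 mM sodium acetate pH 7 was mixed with compound and 20 uM heparin and incubated 6 hr at 37 C.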
TexasRed fluor: alters Texas Red total fluorescence, flagging assay interference. TRb/SRC2 Texas Red total fluorescence interference. Potency, µM (series often up to 106 µM). 280,000 compounds, 0.29% hits; active = well fitted curve in either direction with a large enough effect; inconclusive = small, poorly fitted or top-dose-only effect
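Human TRβ ligand-binding domain (0.6 uM) and Texas Red SRC2 peptide (20 nM) in Tris buffer with 1 uM T3 and 5% DMSO were incubated with pinned compound for 5 hr at ambient temperature. Total fluorescence was computed as S + 2P (555/632 nm).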
TRb-SRC2 inh: TRbeta-SRC2 interaction inhibition | P10828 | TRbeta-SRC2 peptide binding, fluorescence polarization; receptor liganded with 1 µM T3 | Potency, µM (doses to about 106 µM), most hits filed as inhibitors | 280,000 compounds, 0.065% hits; note: nearly all actives have a fitted effect of over 50% in size
Target sequence (P10828 whole entry, looked up): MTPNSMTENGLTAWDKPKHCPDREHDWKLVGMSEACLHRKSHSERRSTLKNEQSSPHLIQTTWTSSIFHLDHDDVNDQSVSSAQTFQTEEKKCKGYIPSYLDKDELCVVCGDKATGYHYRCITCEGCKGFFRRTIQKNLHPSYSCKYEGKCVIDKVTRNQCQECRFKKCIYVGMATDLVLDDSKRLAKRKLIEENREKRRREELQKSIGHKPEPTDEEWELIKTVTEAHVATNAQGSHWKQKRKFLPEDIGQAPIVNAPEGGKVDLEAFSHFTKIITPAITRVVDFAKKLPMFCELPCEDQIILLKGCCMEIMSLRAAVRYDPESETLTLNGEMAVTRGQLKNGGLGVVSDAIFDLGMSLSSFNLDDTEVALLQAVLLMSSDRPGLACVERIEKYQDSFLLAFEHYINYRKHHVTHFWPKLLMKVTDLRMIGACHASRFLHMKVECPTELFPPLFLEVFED
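Fluorescence polarization of 20 nM Texas Red SRC2 peptide (20-aa NR interaction domain) bound to 0.6 uM human TRb ligand-binding domain, with 1 uM T3, after 5 hr at ambient temperature; inhibition seen as decreased polarization.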
Large screens that a line does not name were inactive; ! = not confirmed by another sample; [ ] = dose if it differs, or a comment. Unless noted, calls come from the whole dose curve; as a rule, active = well fitted curve in the direction sought with a large enough effect; inconclusive = small, poorly fitted or top-dose-only effect, or another doubt; inactive = no such curve, though single readings can be large; an effect the other way counts as inactive or inconclusive.

O=C1NC(c2ccccn2)Nc2sc3c(c21)CCC3 (stereo unspecified)	Tau ThT inhib 20µM, Tau fibril FP inconclusive
O=C(CCCC(=O)N1CCN(c2ccc([N+](=O)[O-])cc2)CC1)c1ccccc1	Tau ThT inhib 2.2µM
Cc1cc(N/N=C/c2ccc(N(C)C)cc2)nc(NCc2ccccc2)n1	Tau ThT inhib 4µM, Tau fluor cs 7.9µM[quencher]
CC(=O)Nc1ccc(NC(=O)c2cccc3c2-c2ccccc2C3=O)cc1	none
COc1cccc(-c2nn(-c3ccccc3)cc2C(=O)Nc2nccs2)c1	Tau fibril FP 28µM, Tau fluor cs inconclusive
CC(CNc1ccccc1O)C(=O)O (stereo unspecified)	Tau ThT inhib 28µM, Tau fibril FP inconclusive, Tau fluor cs inconclusive
O=C(CSc1n[nH]c(=O)[nH]c1=O)Nc1ccc2c(c1)C(=O)c1ccccc1C2=O	Tau ThT inhib 10µM, Tau fluor cs 12.6µM[quencher]
C[N+]1(C)CCC(=C2c3ccccc3CC(=O)c3sccc32)CC1	GoLoco inh red 14µM
S=C=Nc1ccc(N=C=S)cc1	none (no result: Tau ThT inhib, Tau fibril FP, GoLoco inh red, Tau fluor cs)
COc1ccc(O[C@H]2C=C[C@@H](c3ccccc3)O[C@H]2CO/N=C2/c3cc(OC)ccc3O[C@@H](c3cccc(OC)c3)[C@H]2O)cc1	Tau ThT inhib inconclusive (no result: GoLoco inh red)
O=C1c2cccnc2-c2ncccc21	none (no result: TexasRed fluor, TRb-SRC2 inh)
O=C(O)C/C(=C\c1ccc(N2CCOCC2)c([N+](=O)[O-])c1)c1nc2ccccc2s1	Tau ThT inhib 14µM
CCn1c2ccccc2c2nnc(N3CCN(c4cccc(Cl)c4)CC3)nc21	Tau ThT inhib inconclusive, Tau fluor cs 17.8µM[quencher] (no result: GoLoco inh red)
O=C(CSc1nc2ncc(Br)cc2[nH]1)c1ccc([N+](=O)[O-])cc1	Tau ThT inhib 28µM, Tau fibril FP inconclusive, Tau fluor cs inconclusive
NC(=S)N=Nc1c(O)[nH]c2ccccc12	Tau ThT inhib inconclusive
O=C(CC1Nc2cccc3cccc(c23)NC1=O)Nc1ccc(F)cc1 (stereo unspecified)	Tau ThT inhib inconclusive, Tau fluor cs 8.9µM![quencher]
Nc1ccc2c(c1)-c1ccccc1S(=O)(=O)N2	Tau ThT inhib inconclusive, Tau fibril FP inconclusive, GoLoco inh red 2µM, Tau fluor cs inconclusive
CCOC(=O)/C(C#N)=C/c1cc2cc(C)c(C)cc2nc1Cl	none
COC(=O)[C@H](CCSC)NC(=O)C/C=C\[C@@H](C)[C@@H](CO)OC	none (no result: GoLoco inh red)
CC1=NN(c2ccccc2)C(=O)/C1=C/c1cn(C)c2ccccc12	Tau ThT inhib 2.82µM, Tau fluor cs inconclusive
O=C(Nc1ccc(Cl)cc1)Nc1ccccc1NS(=O)(=O)c1cccs1	Tau ThT inhib inconclusive, Tau fibril FP inconclusive, Tau fluor cs 14.1µM[quencher]
Oc1ccc(C2Nc3cccc4cccc(c34)N2)c(O)c1	Tau ThT inhib 14.1µM, Tau fibril FP inconclusive, Tau fluor cs 7.94µM[quencher], TexasRed fluor inconclusive
C=C(C(=O)O)[C@@H]1CC[C@@]2(C)CCC[C@](C)(O)[C@@H]2C1	none
CCN(CC)c1ccc(N=Cc2c(C)[nH]c3ccccc23)cc1	Tau ThT inhib 8.9µM, Tau fibril FP inconclusive, Tau fluor cs inconclusive, TexasRed fluor inconclusive, TRb-SRC2 inh inconclusive
CC(=O)[C@@H]1[C@@H]2C(=O)N(C3CCCCC3)C(=O)[C@@H]2C2c3ccccc3C=CN21 (stereo partly specified)	Tau ThT inhib inconclusive
CCOC(=O)C[C@@H](C(=O)OCC)[C@@H]1CCCCC1=O	none (no result: GoLoco inh red)
COC(=O)/C(Cc1cc(Br)c(OC)c(Br)c1O)=N/O	none
Cc1cc(C(=O)COC(=O)c2ccc(N)c([N+](=O)[O-])c2)c(C)n1Cc1ccc2c(c1)OCO2	Tau ThT inhib inconclusive, Tau fibril FP inconclusive, Tau fluor cs 4.47µM[quencher]
CCOc1cc(C2NC(=O)c3c(sc4c3CCN(C)C4)N2)ccc1OC(=O)c1ccc(F)cc1 (stereo unspecified)	Tau ThT inhib inconclusive (no result: GoLoco inh red)
N#CC(c1ccc(Cl)cc1)N1CCOCC1 (stereo unspecified)	none
Cc1ccc2c(c1)C=CC(C)(C)S2=O (stereo unspecified)	none
O=C(COc1ccc(F)cc1)Nc1ccc(OCc2cc(=O)n3ccsc3n2)cc1	Tau ThT inhib inconclusive (no result: GoLoco inh red)
COCCN=c1scc(-c2cc(OC)c(OC)c(OC)c2)n1/N=C/c1c(C)[nH]c2ccccc12	Tau ThT inhib inconclusive, Tau fluor cs 7.94µM[quencher]
COc1ccc(C2CC(c3ccccc3)Oc3cc4c(cc32)OCO4)cc1 (stereo unspecified)	none (no result: Tau ThT inhib, Tau fibril FP, GoLoco inh red, Tau fluor cs)
N=C1/C(=C\c2ccc(SCc3ccco3)o2)C(=O)N=C2SC=NN12	Tau ThT inhib 6.3µM, TexasRed fluor inconclusive
COc1ccc(-n2c(N)c(C(=O)NCC3CCCO3)c3nc4ccccc4nc32)c(OC)c1 (stereo unspecified)	Tau ThT inhib 28.2µM, Tau fluor cs inconclusive, TRb-SRC2 inh inconclusive
CCCCOC(=O)c1c(C)oc2ccc(NS(=O)(=O)c3ccc4c5c(cccc35)C(=O)N4)cc12	Tau ThT inhib inconclusive, Tau fluor cs 16µM[quencher]
CCc1ccc(NS(=O)(=O)c2ccc3[nH]cc(C(=O)NCCc4ccccc4)c(=O)c3c2)cc1	Tau fibril FP inconclusive (no result: GoLoco inh red)
Cc1cccc(C)c1Nc1oc(-c2ccccc2)nc1-c1ccccc1F	none
S=C(Nc1ccc(Nc2ccccc2)cc1)NC1CCCCCC1	Tau fluor cs 10µM[quencher]
O=[N+]([O-])c1cc(/C=N\Nc2nccs2)ccc1O	Tau ThT inhib 13µM, Tau fibril FP inconclusive, Tau fluor cs 14µM[quencher], TexasRed fluor 25µM[quencher], TRb-SRC2 inh inconclusive
COC(=O)[C@@]1(Cc2ccc(OC)cc2)[C@H]2c3cc(C(=O)N(C)C)n(CCc4c[nH]c5ccc(O)cc45)c3C[C@H]2CN1C(=O)c1ccccc1	none
N#C/C(=C\c1ccc(N2CCOCC2)o1)C(=O)NCC1CCCO1 (stereo unspecified)	none
CC#CCN1c2ccccc2[C@]23C[C@@H](C(=O)OC)N(S(=O)(=O)CCCC)C2=NC(C(=O)OC)=C(C(=O)OC)[C@H]13	Tau ThT inhib inconclusive
CC1=NN(c2ccccc2)C(=O)/C1=C\c1cc(C)n(C)c1C	Tau ThT inhib 3.55µM, Tau fibril FP inconclusive
Nc1ncnc2c1ncn2[C@H]1O[C@@H](CSCC[C@@H](N)C(=O)O)[C@H](O)[C@@H]1O	Tau ThT inhib inconclusive
Oc1c(Cl)cc(Cl)cc1C(C#Cc1ccccc1)N1CCOCC1 (stereo unspecified)	Tau ThT inhib 14µM, Tau fluor cs inconclusive
CO/N=C(\C)CCN1CCCc2nc(C)c(C)cc21	Tau fibril FP inconclusive (no result: GoLoco inh red)
COc1ccc(C2=Nn3c(nnc3-c3ccccc3OC)SC2)c(OC)c1	none (no result: Tau ThT inhib, Tau fibril FP, GoLoco inh red, Tau fluor cs)

Bioassay records as filed in PubChem.
